For experiment [1], the system named is Wnt5a (protein binding on small-molecule microarray). The experiment can be described thus: Wnt5a binders on small-molecule microarray, primary screen, biophysical, 635/667 nm fluorescence (AID 1142).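 Also: fluorescence read at 667 nm with signal to noise per printed feature.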 As to conditions: 635 nm fluorescence, higher = more signal.
The nature of experiment [2]: cell viability in Huh7 cells, primary screen, cytotoxicity control for HCV replication inhibitor project, CellTiter-Glo luminescence, basal, 48 h (AID 1143).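 Also: Huh7 hepatoma cells carrying a hepatitis C replication reporter with no stimulus; test concentration not given here.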 The settings on record: Huh7 HCV replicon, higher = more signal, called active from +8 up or from −8 down.
Experiment [3] can be described thus: P. aeruginosa biofilm formation inhibitors, primary screen, PAO1 strain, BacTiter-Glo luminescence, LB-PBS (AID 1144). The settings on record: 12 h, higher = more signal.
Experiment [4] is described as follows: CREB reporter modulators without forskolin, primary screen, cell-based, PC12, CRE-LacZ reporter, unstimulated (AID 1145). As to conditions: no forskolin, luminescence, 4.5 h, higher = more signal, called active from +8 up or from −8 down.
Experiment [5] is described as follows: CREB reporter modulators under forskolin, primary screen, cell-based, PC12, CRE-LacZ reporter, forskolin-stimulated (AID 1146).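 Also: PC12 cells with 6xCRE LacZ reporter stimulated by forskolin 10 µM; beta-galactosidase reporter signal reflecting CREB driven transcription.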 The settings on record: luminescence, 4.5 h, higher = more signal, called active from +8 up or from −8 down.
Experiment [6] addresses Streptavidin (Streptomyces avidinii) (UniProt P22629). The experiment can be described thus: streptavidin binders on small-molecule microarray, primary screen, artefact control for SMM compound annotation, biophysical, 635/667 nm fluorescence (AID 1147).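 Also: signal reflects streptavidin binding to arrayed compounds as a control protein.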 As to conditions: streptavidin binding, higher = more signal.
A short description of experiment [7]: small-molecule binders of probe aInhba, primary screen, biochemical, small-molecule microarray, 635/667 nm fluorescence (AID 1148).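 Also: score merges 667nm spot fluorescence with signal-to-noise for antibody binding to printed compounds.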 The settings on record: higher = more signal.
The target of experiment [8] is Torsin-1A (Homo sapiens) (UniProt O14656). The experiment can be described thus: torsin A binders from cell lysate, primary screen, small-molecule microarray, wild-type, 635/667 nm (AID 1149). The settings on record: COS7 hTOR1A-WT lysate, 635 nm fluorescence, higher = more signal.
Chain of Torsin-1A (Homo sapiens) (O14656 whole entry, looked up): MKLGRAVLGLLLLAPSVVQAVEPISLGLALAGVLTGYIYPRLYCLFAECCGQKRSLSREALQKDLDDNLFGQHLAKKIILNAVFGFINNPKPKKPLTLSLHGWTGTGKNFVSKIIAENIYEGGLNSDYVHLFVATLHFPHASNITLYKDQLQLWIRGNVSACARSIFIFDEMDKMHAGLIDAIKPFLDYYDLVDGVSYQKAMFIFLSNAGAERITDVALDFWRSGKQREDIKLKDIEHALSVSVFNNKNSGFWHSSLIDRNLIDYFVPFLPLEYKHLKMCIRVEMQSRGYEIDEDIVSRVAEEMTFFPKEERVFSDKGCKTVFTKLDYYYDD
Experiment [9] has the same target. The experiment can be described thus: small-molecule binders of mutant TOR1A in lysate, primary screen, cell lysate, small-molecule microarray, COS7 lysate, 635/667 nm fluorescence (AID 1150).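 Also: score pools 667 nm emission and signal to noise measuring lysate protein binding.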 As to conditions: COS7 hTOR1A mutant lysate, 635 nm fluorescence, higher = more signal.
Experiment [10] relates to Sonic hedgehog protein (Shh). Put plainly: small-molecule binders of Shh protein, primary screen, biochemical, small-molecule microarray, 635/667 nm fluorescence (AID 1151).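 Also: Shh protein binding to compounds spotted on small-molecule microarray slides; score combines spot fluorescence intensity with signal-to-noise across triplicate slides.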 As to conditions: small-molecule microarray binding, 635 nm fluorescence; higher = more signal.

Active and inactive are the calls of the source. Unless noted, no rule for the calls is given here.

Chain of Streptavidin (Streptomyces avidinii) (P22629 whole entry, looked up): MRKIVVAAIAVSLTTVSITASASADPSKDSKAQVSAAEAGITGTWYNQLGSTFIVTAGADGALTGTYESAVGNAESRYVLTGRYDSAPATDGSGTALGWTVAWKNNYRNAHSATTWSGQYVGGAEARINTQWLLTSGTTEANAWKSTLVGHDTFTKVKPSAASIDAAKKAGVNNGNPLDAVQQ

`CN1C(=O)C2C=CC(C(O)C3CCCCC3)N(N3CCCCC3)C2C1=O` (stereo not given): the composite z-score in experiment [1] came out at 0.341; in [6], 0.842; in experiment [7] it was 0.268; in the experiment with Torsin-1A (Homo sapiens) [8], 0.221; with Torsin-1A (Homo sapiens) [9], 0.579; in [10], 0.875. Also, the z-score in [2] was 0.505 (inactive); in experiment [3], -0.416 (inactive); in experiment [4], -0.326 (inactive); in experiment [5], 0.158 (inactive).
For `NC(=O)NCC#Cc1ccc2c(c1)[C@]1(C(=O)N2)[C@H](C(=O)O)[C@H]2C(=O)O[C@H](c3ccccc3)[C@H](c3ccccc3)N2[C@@H]1c1ccccc1OCCO`, the composite z-score came out at 0.697 in [1]; 1.1 in [6]; 0.374 in experiment [7]; 0.712 with Torsin-1A (Homo sapiens) [8]; 0.651 with Torsin-1A (Homo sapiens) [9]; 1.41 in experiment [10]. Also, the z-score in experiment [2] is -1.95 (inactive); in [3], -1.26 (inactive); in [4], 0.0384 (inactive); in [5], 0.143 (inactive).
On to `CCC[C@@H]1C[C@@]1(CCC)[C@@H](NP(=O)(c1ccccc1)c1ccccc1)c1ccc(Cl)cc1`, for which the composite z-score in experiment [1] was -0.298; in experiment [6], -0.749; in experiment [7] it was -0.232; with Torsin-1A (Homo sapiens) [8], -0.753; in the experiment with Torsin-1A (Homo sapiens) [9], -0.731; in [10], -0.447. Further, the z-score is -1.4 (inactive) in [2], 0.22 (inactive) in experiment [3], 0.0007 (inactive) in [4] and -0.113 (inactive) in experiment [5].
In the case of `COc1ccc(C(O)C2C=CC3C(=O)N(c4ccccc4)C(=O)C3N2Nc2ccc(C#N)cc2)c2ccccc12` (stereo not given), the composite z-score in experiment [1] was 0.0756; in experiment [6], 2.49; in experiment [7], 0.442; with Torsin-1A (Homo sapiens) [8] it was 0.109; with Torsin-1A (Homo sapiens) [9], 0.917; in experiment [10], -0.149. Besides, the z-score is -0.127 (inactive) in experiment [2], -0.856 (inactive) in experiment [3], -0.143 (inactive) in experiment [4] and 0.976 (inactive) in [5].
Turning to `O=C(CS)NCCCCCCNC(=O)[C@H]1C[C@H]2C(=O)N[C@@H](Cc3ccccc3)C(=O)N2[C@H]1c1cccc(OCCO)c1`, the composite z-score in [1] was 1.02; in [6] it was 1.22; in experiment [7], 0.177; with Torsin-1A (Homo sapiens) [8], 0.78; with Torsin-1A (Homo sapiens) [9], 1.06; in [10], 1.72. The z-score in [2] was 0.0054 (inactive); in [3] it was -0.885 (inactive); in experiment [4], 0.285 (inactive); in experiment [5] it was -0.579 (inactive).
Consider `CC(C)(C)OC(=O)CC[C@]1(C(=O)O)N=C(c2ccc(OCCCO)cc2)O[C@H]1c1ccccc1CN=[N+]=[N-]`, for which the composite z-score in [1] is 0.108; in experiment [6], -0.247; in experiment [7], 0.0074; in the experiment with Torsin-1A (Homo sapiens) [8], -0.61; with Torsin-1A (Homo sapiens) [9], -0.13; in experiment [10], -0.533. In addition, the z-score in experiment [2] is 0.109 (inactive); in experiment [3], 0.618 (inactive); in experiment [4] it was -1.09 (inactive); in [5] it was -1.7 (inactive).
With `COC(=O)C(CC#Cc1ccc2c(c1)[C@]1(C(=O)N2)[C@H](C(=O)O)[C@H]2C(=O)O[C@H](c3ccccc3)[C@H](c3ccccc3)N2[C@@H]1c1ccccc1OCCO)C(=O)OC`, the composite z-score came to 0.193 in experiment [1]; 0.678 in experiment [6]; 0.36 in experiment [7]; 1.04 with Torsin-1A (Homo sapiens) [8]; 0.829 with Torsin-1A (Homo sapiens) [9]; 1.41 in [10]. Also, the z-score is -1.66 (inactive) in experiment [2], -0.292 (inactive) in experiment [3], 0.899 (inactive) in experiment [4] and 2.92 (inactive) in experiment [5].
`CC=CC(O)C1C=CC2C(=O)N(c3ccccc3)C(=O)C2N1Nc1ccccc1` (stereo not given): the composite z-score in experiment [1] is 0.859; in [6], 1; in experiment [7], 0.337; in the experiment with Torsin-1A (Homo sapiens) [8] it was 0.358; with Torsin-1A (Homo sapiens) [9], 0.285; in experiment [10] it was 0.0322. In addition, the z-score in experiment [2] was 0.973 (inactive); in experiment [3], -1.33 (inactive); in [4], 0.0501 (inactive); in experiment [5], -0.741 (inactive).
Consider `CCCCN1CC=CC23O[C@@H]4/C=C\CCC(C)OC(=O)C4[C@H]2C(=O)N(CCCCCCO)[C@@H]3C1=O` (stereo not given in full), for which the composite z-score was 0.0569 in [1]; -0.519 in experiment [6]; -0.239 in [7]; 1.08 with Torsin-1A (Homo sapiens) [8]; 2.16 with Torsin-1A (Homo sapiens) [9]; -0.57 in [10]. Moreover, the z-score in [2] is 0.745 (inactive); in experiment [3], -0.72 (inactive); in experiment [4] it was 0.61 (inactive); in experiment [5], -0.0292 (inactive).
For `COc1c(C)cc(-c2cc3c(c(Cc4ccccc4)n2)[Si](C(C)C)(C(C)C)OC3)cc1C`, the composite z-score is 0.0025 in experiment [1]; 0.169 in [6]; -0.128 in experiment [7]; -0.0914 with Torsin-1A (Homo sapiens) [8]; -0.105 with Torsin-1A (Homo sapiens) [9]; 0.513 in experiment [10]. The z-score in experiment [2] was 0.428 (inactive); in experiment [3], 0.602 (inactive); in experiment [4], -0.0848 (inactive); in experiment [5] it was -0.47 (inactive).
Regarding `C=CCC(OC(C)=O)[C@@H]1[C@@H](N(Cc2cc3ccccc3o2)C(=O)c2ccc(C)cc2)c2cc(OCCCO)ccc2N1C(=O)Cc1ccc2ccccc2c1` (stereo not given in full), the composite z-score in experiment [1] is -0.109; in experiment [6] it was -0.172; in experiment [7] it was -0.0523; in the experiment with Torsin-1A (Homo sapiens) [8], -0.0509; with Torsin-1A (Homo sapiens) [9], -0.0619; in [10], 0.0781. In addition, the z-score in experiment [2] is 0.218 (inactive); in experiment [3] it was -0.956 (inactive); in [4], 2.37 (inactive); in experiment [5] it was -0.072 (inactive).
As to `O=C1O[C@@H](c2ccccc2)[C@@H](c2ccccc2)N2[C@@H](c3ccc(O)cc3)[C@]3(C(=O)Nc4ccc(C#CCCO)cc43)[C@@H](C(=O)NC[C@H](O)c3ccccc3)[C@H]12`, the composite z-score in experiment [1] is -0.738; in experiment [6], -0.791; in experiment [7], -0.128; with Torsin-1A (Homo sapiens) [8] it was -0.664; in the experiment with Torsin-1A (Homo sapiens) [9], 0.229; in [10] it was 0.304. In addition, the z-score in experiment [2] is 0.058 (inactive); in experiment [3], 0.142 (inactive); in experiment [4] it was -1.15 (inactive); in experiment [5], -0.869 (inactive).
Regarding `COc1cc2c(cc1O)C(C)N(Cc1cc3c(cc1Br)OCO3)CC2` (stereo not given), the composite z-score is -0.131 in experiment [1]; -0.679 in [6]; -0.157 in [7]; -1.12 with Torsin-1A (Homo sapiens) [8]; -0.829 with Torsin-1A (Homo sapiens) [9]; -0.836 in experiment [10]. Besides, the z-score in experiment [2] was -3.33 (inactive); in [3] it was 0.3 (inactive); in [4], 1.27 (inactive); in experiment [5] it was 0.861 (inactive).
`C=CCN1C(=O)[C@]2(CC=C)N=C(c3ccc(OCCCO)cc3)O[C@@H]2c2ccccc21`: the composite z-score in experiment [1] is 0.731; in experiment [6] it was 0.842; in [7], 0.296; in the experiment with Torsin-1A (Homo sapiens) [8] it was 0.265; with Torsin-1A (Homo sapiens) [9] it was 0.538; in [10], 1.65. The z-score in experiment [2] is -4.15 (inactive); in [3], 0.312 (inactive); in experiment [4] it was 0.796 (inactive); in experiment [5] it was -0.953 (inactive).

These data come from PubChem BioAssay.
